According to PubChem BioAssay (Tox21):
Active and inactive are the calls of the source. Calls follow the shape of the full dose curve.

Each compound was assayed against Thyrotropin-releasing hormone receptor (Homo sapiens) (UniProt P34981) (assay: qHTS assay to identify small molecule agonists of the thyrotropin-releasing hormone receptor (TRHR) signaling pathway (AID 1346891;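 also: HEK293 cells expressing TRHR with calcium dye readout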)). Details: TRHR-HEK293 calcium fluorescence, agonist mode; series mostly up to 57.6 µM.
Text: National Center for Advancing Translational Sciences [NCATS] NIH Chemical Genomics Center [NCGC] U.S. Environmental Protection Agency [EPA] National Institutes of Environmental Health Sciences [NIEHS] National Toxicology Program [NTP] Assay overview: Thyrotropin-releasing hormone (TRH) receptor (TRHR) is a G-protein-coupled receptor which binds the tripeptide thyrotropin releasing hormone. TRHR is found in the brain and, when bound by TRH, acts (through phospholipase C) to increase intracellular inositol trisphosphate. It plays a crucial role in the anterior pituitary where it controls the synthesis and secretion of thyroid stimulating hormone and prolactin. The TRHR-Hek293 assay is a cell-based assay, and it has the potential to screen G protein-coupled receptors. A compound/drug can either activate (agonist) or suppress (antagonist) GPCRs that can be monitored by levels of intracellular calcium. Using this assay, the Tox21 10K compound library was screened to identify potential TRHR agonists.
Assay Protocol Summary: The TRHR-Hek293 cells were dispensed at 1500cells/4uL/well in 1536-well black-clear bottom plates using a Multidrop dispenser. After the assay plates were incubated at a 37 C/5% CO2 incubator for 18 hours, 4 uL of Dye-Loading Solution was added to each well. The plates were incubated at 37 C for 2 hours. For agonist mode, 23 nL of compounds dissolved in DMSO, positive controls or DMSO only was transferred to the assay plate by a pin tool. The fluorescence intensity in the plates was measured using FDSS 7000EX kinetic plate reader for 3 min at 1 sec intervals. Each test compound was measured at 15 concentrations and in triplicates.

Thyrotropin-releasing hormone receptor (Homo sapiens), sequence (P34981 whole entry, looked up): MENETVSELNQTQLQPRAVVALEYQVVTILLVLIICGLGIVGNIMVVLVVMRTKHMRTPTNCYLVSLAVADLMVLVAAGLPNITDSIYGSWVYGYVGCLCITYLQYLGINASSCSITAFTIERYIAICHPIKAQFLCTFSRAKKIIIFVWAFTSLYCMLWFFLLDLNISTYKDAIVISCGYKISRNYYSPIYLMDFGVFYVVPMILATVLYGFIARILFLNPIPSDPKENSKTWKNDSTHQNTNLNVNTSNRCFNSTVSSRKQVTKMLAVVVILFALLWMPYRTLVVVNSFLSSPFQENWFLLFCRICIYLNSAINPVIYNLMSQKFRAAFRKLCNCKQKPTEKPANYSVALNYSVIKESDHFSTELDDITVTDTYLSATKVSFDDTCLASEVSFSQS

| Structure (SMILES) | outcome |
| --- | --- |
| CC[n+]1c(-c2ccccc2)c2cc(N)ccc2c2ccc(N)cc21 | inactive |
| O=[N+]([O-])c1ccc(Nc2ccccc2)cc1 | inactive |
| O=P(OCCCl)(OCCCl)OCCCl | inactive |
| CCOP(=S)(OCC)OP(=S)(OCC)OCC | inactive |
| C=CC(=O)OCC(CC)(COC(=O)C=C)COC(=O)C=C | inactive |
| O=C(O)CF | inactive |
| CCNCC | inactive |
| CCOP(=S)(OCC)SCn1c(=O)oc2cc(Cl)ccc21 | inactive |
| CCC/C=N/O | inactive |
| CC(C)Nc1ccc(Nc2ccccc2)cc1 | inactive |
| Oc1ccc(Cl)cc1Cc1ccccc1 | inactive |
| N#CCCCCC#N | inactive |
| CCCCCCCCCc1ccc(O)cc1 | inactive |
| Clc1ccccc1-c1nnc(-c2ccccc2Cl)nn1 | inactive |
| O=C1C(Cl)=C(Cl)C(=O)c2ccccc21 | inactive |
| CCCCCCCCCCCCCl | inactive |
| Nc1ccc2ccccc2c1 | inactive |
| CC(O)CN(CC(C)O)CC(C)O (stereo not given) | inactive |
| CC1=C(C(=O)Nc2ccccc2)SCCO1 | inactive |
| Nc1ccc([N+](=O)[O-])cc1N | inactive |

| Structure (SMILES) | outcome |
| --- | --- |
| COC(=O)Nc1nc2ccccc2[nH]1 | inactive |
| Oc1ccc(Cl)cc1Cl | inactive |
| O=C(O)c1nn(Cc2ccc(Cl)cc2Cl)c2ccccc12 | inactive |
| CN(C)c1nc(=O)n(C2CCCCC2)c(=O)n1C | inactive |
| Cc1ccc([N+](=O)[O-])cc1 | inactive |
| CCCCOCC1CO1 (stereo not given) | inactive |
| CCC(=O)Nc1ccc(Cl)c(Cl)c1 | inactive |
| O=[N+]([O-])/N=C1\NCCN1Cc1ccc(Cl)nc1 | inactive |
| CCCCC(C#N)(Cn1cncn1)c1ccc(Cl)cc1 (stereo not given) | inactive |
| Cc1cc(Cl)ccc1N=CN(C)C | inactive |
| S=c1[nH]c2ccccc2[nH]1 | inactive |
| C[C@]12CCC(=O)C=C1CC[C@@H]1[C@@H]2CC[C@@]2(C)[C@H]1CC[C@]2(C)O | inactive |
| CNC(=O)Oc1cccc2c1OC(C)(C)C2 | inactive |
| CCCCOCCOC(C)=O | inactive |
| CNC(=O)CSP(=S)(OC)OC | inactive |
| CCC[CH2][Sn]([Cl])([Cl])[CH2]CCC | inactive |
| CC1(C)Cc2cccc(O)c2O1 | inactive |
| CN(C)c1ccccc1 | inactive |
| Clc1ccc(C(Cl)(Cl)Cl)cc1 | inactive |
| NC(=O)CN1CCCC1=O | inactive |
